Test [1] can be described thus: qHTS assay to identify small molecule antagonists of the androgen receptor (AR) signaling pathway using the MDA cell line in the presence of 0.5 nM R1881 - cell viability counter screen (AID 1259242). Also: nearly all actives have a fitted effect of over 45% in size. The essentials: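 Cytotoxicity toward MDA-kb2 cells is measured by CellTiter-Fluor live-cell protease fluorescence after 16 hr compound exposure at 37C in the presence of 0.5 nM R1881 stimulator.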
Background: In qHTS, concentration-response curves come from the screen itself.

In test [2] the target is Androgen receptor (Homo sapiens) (UniProt P10275). Briefly: qHTS assay to identify small molecule antagonists of the androgen receptor (AR) signaling pathway using the MDA cell line in the presence of 0.5 nM R1881 (AID 1259243). Also: nearly all actives have a fitted effect of over 50% in size. Also: potency is read from the fitted curve at half-maximal effect. In outline: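 Steps: seed MDA-kb2 cells, incubate 5 hr at 37C; pin-transfer compounds in DMSO; add R1881 to 0.5 nM final; incubate 16 hr; add ONE-Glo, wait 30 min at room temperature; read luminescence.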
Chain of Androgen receptor (Homo sapiens) (P10275 whole entry, looked up): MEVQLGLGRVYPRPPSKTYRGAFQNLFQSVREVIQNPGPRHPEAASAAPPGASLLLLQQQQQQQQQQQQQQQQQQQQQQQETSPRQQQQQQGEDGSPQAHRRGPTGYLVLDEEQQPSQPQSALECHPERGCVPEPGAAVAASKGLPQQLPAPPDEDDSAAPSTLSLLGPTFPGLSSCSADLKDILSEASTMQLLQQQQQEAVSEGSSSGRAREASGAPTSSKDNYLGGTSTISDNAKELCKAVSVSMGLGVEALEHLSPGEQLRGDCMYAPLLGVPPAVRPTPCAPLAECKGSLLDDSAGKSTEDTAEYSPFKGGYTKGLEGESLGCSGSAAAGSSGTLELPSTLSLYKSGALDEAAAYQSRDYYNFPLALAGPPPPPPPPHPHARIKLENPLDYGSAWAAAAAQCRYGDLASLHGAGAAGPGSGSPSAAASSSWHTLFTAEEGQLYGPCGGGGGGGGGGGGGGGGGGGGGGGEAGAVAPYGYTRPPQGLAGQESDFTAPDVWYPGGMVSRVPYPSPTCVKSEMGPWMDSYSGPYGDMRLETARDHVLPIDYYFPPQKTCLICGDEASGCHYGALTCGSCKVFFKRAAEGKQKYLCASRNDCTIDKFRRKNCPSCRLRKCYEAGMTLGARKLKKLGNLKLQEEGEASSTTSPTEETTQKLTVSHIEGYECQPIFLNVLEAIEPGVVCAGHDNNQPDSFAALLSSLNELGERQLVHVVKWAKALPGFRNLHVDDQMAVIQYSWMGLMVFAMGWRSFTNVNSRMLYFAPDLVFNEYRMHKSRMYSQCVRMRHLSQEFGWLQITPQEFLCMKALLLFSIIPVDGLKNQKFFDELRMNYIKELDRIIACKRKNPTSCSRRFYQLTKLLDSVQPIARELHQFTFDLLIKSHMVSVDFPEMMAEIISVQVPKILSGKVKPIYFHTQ

The target in test [3] is Estrogen receptor (Homo sapiens) (UniProt P03372). The test is described as follows: qHTS assay to identify small molecule antagonists of the estrogen receptor alpha (ER-alpha) signaling pathway using the BG1 cell line in the presence of 0.1 nM 17-beta-estradiol (AID 1259244). Also: nearly all actives have a fitted effect of over 50% in size. Also: potency is read from the fitted curve at half-maximal effect. The essentials: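 After 5 days in hormone-depleted medium (charcoal-stripped serum, no phenol red), VM7Luc4E2 cells were seeded, incubated 24 h, then co-treated with compound and 0.1 nM (final) estradiol for 22 h before luminescence detection.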
Chain of Estrogen receptor (Homo sapiens) (P03372 whole entry, looked up): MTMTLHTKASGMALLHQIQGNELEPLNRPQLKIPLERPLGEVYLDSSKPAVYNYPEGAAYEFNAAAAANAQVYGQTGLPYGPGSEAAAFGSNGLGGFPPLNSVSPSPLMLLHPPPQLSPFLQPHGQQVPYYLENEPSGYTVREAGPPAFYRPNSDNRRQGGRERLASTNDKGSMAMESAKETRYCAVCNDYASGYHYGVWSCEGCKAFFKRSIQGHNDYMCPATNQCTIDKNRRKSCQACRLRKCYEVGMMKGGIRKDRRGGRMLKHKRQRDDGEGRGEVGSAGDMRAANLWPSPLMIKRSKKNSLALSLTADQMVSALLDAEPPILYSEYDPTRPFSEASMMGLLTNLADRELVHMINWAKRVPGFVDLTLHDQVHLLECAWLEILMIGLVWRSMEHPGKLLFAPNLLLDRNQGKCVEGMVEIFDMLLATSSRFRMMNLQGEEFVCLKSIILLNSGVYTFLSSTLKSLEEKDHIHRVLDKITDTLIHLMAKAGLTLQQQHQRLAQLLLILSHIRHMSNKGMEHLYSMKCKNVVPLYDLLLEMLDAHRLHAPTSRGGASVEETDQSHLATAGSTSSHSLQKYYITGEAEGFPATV

A short description of test [4]: qHTS assay to identify small molecule phospholipidosis (PLD) inducers (AID 1259344; active = well fitted curve in the direction sought with a large enough effect; an effect the other way counts as inactive or inconclusive). In outline: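 Quantitative HTS in HepG2: compound plus LipidTOX Red dye for 24 h, paraformaldehyde fixation with Hoechst 33342, widefield high-content imaging; amiodarone as positive and DMSO as negative control.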
Test [5] in a line: qHTS assay to identify small molecule HDAC inhibitors (AID 1259364). Also: top concentration of the series differs between compounds; nearly all actives have a fitted effect of over 45% in size. The essentials: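 Homogeneous cell-based luminescent assay of endogenous class I/II HDAC activity; HCT-116 cells, 2 h compound exposure, 30 min HDAC-Glo development at RT.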
Test [6] is described as follows: qHTS assay to identify small molecule HDAC inhibitors - cell viability counter screen (AID 1259365). Also: series mostly up to about 92 µM; nearly all actives have a fitted effect of over 50% in size. The essentials: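 Wild-type HCT-116 cells were seeded at 1,500 per well, incubated overnight at 37 C, then exposed to compounds in DMSO for 2hr. Viability was read by CellTiter-Glo luminescence after 30min at room temperature.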
Test [7] can be described thus: qHTS assay to identify small molecule agonists of the sonic hedgehog signaling (Shh) pathway - cell viability counter screen (AID 1259366). Also: nearly all actives have a fitted effect of over 50% in size. Also: potency is read from the fitted curve at half-maximal effect. The essentials: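 NIH/3T3-derived 3T3 Gli1-Luc cells (stable Gli1-responsive firefly luciferase reporter) were seeded, rested 4 hr at 37 C/5% CO2, then exposed to compounds in DMSO for 24 hr; viability was read by CellTiter-Fluor fluorescence in the same wells.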

A short description of test [8]: qHTS assay to identify small molecule antagonists of the sonic hedgehog signaling (Shh) pathway - cell viability counter screen (AID 1259367). Also: nearly all actives have a fitted effect of over 55% in size. Also: potency is read from the fitted curve at half-maximal effect. In outline: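 Seed 3T3 Gli1-Luc cells at 2,000 per well; incubate 4 hr; add compound in DMSO, then conditioned medium; incubate at 37C with 5% CO2; add CellTiter-Fluor after 23 hr; read fluorescence 1 hr later.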
Test [9] is described as follows: qHTS assay to identify small molecule agonists of the sonic hedgehog signaling (Shh) pathway (AID 1259368; calls by dose curve; also: series mostly up to about 92 µM; nearly all actives have a fitted effect of over 15% in size). The essentials:
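Steps: seed 3T3 Gli1-Luc cells, incubate 4 hr at 37 C, pin-transfer compounds in DMSO alongside a positive control, incubate 24 hr, add luciferase detection reagent, wait 30 min at room temperature, read luminescence.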

Test [10] can be described thus: qHTS assay to identify small molecule antagonists of the sonic hedgehog signaling (Shh) pathway (AID 1259369; calls by dose curve; also: nearly all actives have a fitted effect of over 45% in size; also: potency is read from the fitted curve at half-maximal effect). The essentials: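 Inhibition of Shh signalling is measured as reduced Gli1-response-element firefly luciferase output in an NIH/3T3-derived stable reporter clone stimulated with conditioned medium for 24hr.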
Test [11] can be described thus: qHTS assay to identify small molecule agonists of the androgen receptor (AR) signaling pathway in the presence of an antagonist - cell viability counter screen (AID 1259379). Also: nearly all actives have a fitted effect of over 25% in size. Also: potency is read from the fitted curve at half-maximal effect. The essentials:
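Fluorescence from CellTiter-Fluor, added after 15 hr and read 1 hr later, gave cell viability. Cells were MDA-kb2 exposed to compounds (15 concentrations) in the presence of 3.0uM nilutamide at 37C, 0% CO2.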

Test [12] can be described thus: qHTS assay to identify small molecule agonists of the estrogen receptor beta (ER-beta) signaling pathway - cell viability counter screen (AID 1259380). Also: nearly all actives have a fitted effect of over 30% in size. Also: potency is read from the fitted curve at half-maximal effect. In outline: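 Same-well viability counter screen. Cells: ER-beta-UAS-bla HEK293T, plated 6 hr before compound, in 2% charcoal-stripped FBS. Compound exposure 16 hr, 37C; viability by CellTiter-Glo luminescence after 30 min at room temperature.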

Test [13] has as its target Androgen receptor (Homo sapiens) (UniProt P10275). The test is described as follows: qHTS assay to identify small molecule agonists of the androgen receptor (AR) signaling pathway in the presence of an antagonist (AID 1259381; calls by dose curve; also: nearly all actives have a fitted effect of over 15% in size). In outline:
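Cells are MDA-kb2 (human breast carcinoma, MMTV-luc, AR/GR responsive). Nilutamide is present at 3.0uM final throughout; compounds are added at 15 concentrations and incubated 16hr at 37C before ONE-Glo luminescence detection.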

The target of test [14] is Estrogen receptor (Homo sapiens) (UniProt P03372). Briefly: qHTS assay to identify small molecule agonists of the estrogen receptor alpha (ER-alpha) signaling pathway in the presence of an antagonist (AID 1259383; calls by dose curve; also: top concentration of the series differs between compounds; nearly all actives have a fitted effect of over 15% in size). In outline:
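Cells are hormone-deprived for 5 days (charcoal-stripped FBS, no phenol red), plated for 24hr, spiked with 10.0nM ICI-182,780, then dosed at 15 concentrations. After 22hr at 37C, ONE-Glo luminescence reports ERE-luciferase activity.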

Test [15] in a line: qHTS assay to identify small molecule agonists or antagonists of the thyroid stimulating hormone receptor (TSHR) signaling pathway - wild type cell line counter screen (AID 1259384; calls by dose curve). The essentials:
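Wild-type Hek293 cells, 800/well, 18 h at 37C, then compound with Ro20-1724 for 30 min RT. cAMP by HTRF (cAMP-d2/anti-cAMP cryptate), 1 h RT, fluorescence read. 15 concentrations, triplicates.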

Test [16] has as its target Thyrotropin receptor (Homo sapiens) (UniProt P16473). The test is described as follows: qHTS assay to identify small molecule antagonists of the thyroid stimulating hormone receptor (TSHR) signaling pathway (AID 1259385; calls by dose curve; also: nearly all actives have a fitted effect of over 20% in size). In outline: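 TSHR-HEK293 cells (800/well) plated 18 h, then compounds with Ro20-1724 and TSH at 1.5 ng/mL final, 30 min at room temperature. cAMP quantified by HTRF (cAMP-d2/anti-cAMP-cryptate, 1 h); 15 concentrations in triplicate.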

Test [17] in a line: qHTS assay to identify small molecule antagonists of the estrogen receptor alpha (ER-alpha) signaling pathway using the BG1 cell line in the presence of 0.1 nM 17-beta-estradiol - cell viability counter screen (AID 1259241). Also: nearly all actives have a fitted effect of over 40% in size. In outline:
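VM7Luc4E2 cells (endogenous ER-alpha, 4×ERE-luciferase), hormone-starved 5 days in charcoal-stripped FBS, were treated with compounds plus 0.1 nM 17beta-estradiol for 22 hr at 37C; viability read in same wells as CellTiter-Fluor live-cell protease fluorescence.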

The nature of test [18]: qHTS assay to identify small molecule antagonists of the estrogen receptor beta (ER-beta) signaling pathway - cell viability counter screen (AID 1259382). Also: nearly all actives have a fitted effect of over 55% in size. Also: potency is read from the fitted curve at half-maximal effect. The essentials: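 Following a 6 hr plating period, HEK293T cells carrying a UAS-driven beta-lactamase reporter under ER-beta control received compounds and 1nM E2 (final). After 16 hr at 37C and 2 hr substrate loading, CellTiter-Glo luminescence indicated viability.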

The target in test [19] is Estrogen receptor beta (Homo sapiens) (UniProt Q92731). The test is described as follows: qHTS assay to identify small molecule antagonists of the estrogen receptor beta (ER-beta) signaling pathway (AID 1259378; active = well fitted inhibition curve with a large enough effect in the signal ratio in the repeat runs, not every such curve was filed as active; the % refers to the signal ratio; also: potency is read from the fitted curve at half-maximal effect). In outline: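 ER-beta-UAS-bla HEK293T cells in 2% charcoal-stripped FBS medium treated with compound plus 1nM final 17-beta-estradiol for 16 hr at 37C. Beta-lactamase reporter read by FRET substrate fluorescence after 2 hours at room temperature.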
Chain of Estrogen receptor beta (Homo sapiens) (Q92731 whole entry, looked up): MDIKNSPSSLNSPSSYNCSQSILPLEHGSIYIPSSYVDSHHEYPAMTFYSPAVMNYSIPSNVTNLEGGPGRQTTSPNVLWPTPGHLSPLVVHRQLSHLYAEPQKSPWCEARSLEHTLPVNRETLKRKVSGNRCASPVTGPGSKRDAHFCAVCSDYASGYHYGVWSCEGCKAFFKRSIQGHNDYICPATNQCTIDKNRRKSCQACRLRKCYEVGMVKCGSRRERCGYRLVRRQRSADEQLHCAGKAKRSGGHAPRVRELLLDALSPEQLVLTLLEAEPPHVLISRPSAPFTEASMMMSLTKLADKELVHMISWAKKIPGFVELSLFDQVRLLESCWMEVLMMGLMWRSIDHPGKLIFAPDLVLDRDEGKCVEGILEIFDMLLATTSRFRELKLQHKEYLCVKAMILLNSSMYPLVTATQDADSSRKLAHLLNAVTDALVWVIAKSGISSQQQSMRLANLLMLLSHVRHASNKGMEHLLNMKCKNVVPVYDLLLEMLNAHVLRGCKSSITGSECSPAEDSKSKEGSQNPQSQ

For test [20] the target is unchanged. Briefly: qHTS assay to identify small molecule agonists of the estrogen receptor beta (ER-beta) signaling pathway (AID 1259377; active = well fitted activation curve with a large enough effect in the signal ratio in the repeat runs, not every such curve was filed as active; the % refers to the signal ratio). The essentials:
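ER-beta-UAS-bla HEK293T (GripTite) cells carrying a UAS-driven beta-lactamase reporter, in medium with 2% charcoal-stripped FBS, were exposed to compounds for 16 hr at 37C; LiveBLAzer B/G FRET substrate was then added and fluorescence read after 2 hours at room temperature.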

Results filed as inconclusive are left out. Calls of active or inactive are those of the source. Unless noted, calls follow the shape of the dose curve; as a rule, active = well fitted curve in the direction sought with a large enough effect in the repeat runs; inconclusive = weak or mixed curves; inactive = no such curve, though single readings can be large; an effect the other way counts as inactive or inconclusive.

Chain of Thyrotropin receptor (Homo sapiens) (P16473 whole entry, looked up): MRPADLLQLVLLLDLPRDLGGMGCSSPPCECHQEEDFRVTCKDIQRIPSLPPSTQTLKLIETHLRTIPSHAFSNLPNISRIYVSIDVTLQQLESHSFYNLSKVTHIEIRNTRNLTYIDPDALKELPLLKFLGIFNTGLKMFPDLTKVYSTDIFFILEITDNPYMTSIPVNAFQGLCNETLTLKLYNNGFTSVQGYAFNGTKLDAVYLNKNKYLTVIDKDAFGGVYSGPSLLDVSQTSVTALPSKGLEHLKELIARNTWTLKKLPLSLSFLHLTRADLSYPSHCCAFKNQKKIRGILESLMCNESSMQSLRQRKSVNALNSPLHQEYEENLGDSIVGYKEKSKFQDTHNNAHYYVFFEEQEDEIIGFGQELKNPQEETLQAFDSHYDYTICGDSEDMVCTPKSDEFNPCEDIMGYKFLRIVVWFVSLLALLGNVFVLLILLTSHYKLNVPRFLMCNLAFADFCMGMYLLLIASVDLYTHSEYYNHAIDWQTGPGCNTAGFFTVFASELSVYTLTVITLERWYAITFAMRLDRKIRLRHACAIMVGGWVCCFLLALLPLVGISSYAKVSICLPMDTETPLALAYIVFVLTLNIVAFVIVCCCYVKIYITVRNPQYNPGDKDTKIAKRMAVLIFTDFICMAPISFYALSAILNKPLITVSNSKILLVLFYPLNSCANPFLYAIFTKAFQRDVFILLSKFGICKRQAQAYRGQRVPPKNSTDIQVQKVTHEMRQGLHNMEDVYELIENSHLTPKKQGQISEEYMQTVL

Regarding `O=C(O)Cc1sc(-c2ccccc2)nc1-c1ccc(Cl)cc1`, the Potency result in test [1], in test [2], in test [3], in test [4], in test [5] and in [7] was “inactive” throughout. Moreover, the Potency result in [8], in [10], in test [11], in [13], in [14] and in test [15] was “inactive” in each case. Besides, in test [16], the Potency entry is “inactive”. Moreover, the compound was called inactive in test [6] and in [9]. Further, in [12], the Potency is 21.1 µM (active).
Regarding `Nc1nc(N)c(-c2ccccc2)s1`, the Potency result in [17], in test [4], in test [5], in test [7], in [8] and in test [10] was “inactive” each time. Moreover, the Potency entry in test [11], in test [12] and in test [18] was “inactive” each time. Also, the compound was called inactive in test [6] and in [9].
Consider `O=[N+]([O-])c1cc[n+]([O-])cc1`, for which the Potency entry in test [1], in test [5], in [11], in test [13] and in test [14] was “inactive” throughout. The Potency in test [2] was 54.5 µM (active); in test [3], 54.5 µM (active); in test [8] it was 61.1 µM (active); in test [10] it was 30.6 µM (active); in [19] it was 43.3 µM (active); in test [12] it was 27.3 µM (active).
For the compound `FC(F)(F)C(F)(F)C(F)(F)C(F)(F)C(F)(F)C(F)(F)CCI`, the Potency result in test [17], in test [3], in [7], in [8], in test [10] and in test [11] was “inactive” each time. The Potency result in test [12], in [15] and in test [16] was “inactive” in each case. The call in [6] and in test [9] was inactive.
Turning to `C=Cc1c(C)c2cc3[nH]c(cc4nc(cc5nc(cc1[nH]2)C(C)=C5CCC(=O)O)C(CCC(=O)O)=C4C)c(C)c3C=C`, the Potency entry in [3], in test [4], in [5], in test [20], in test [19] and in test [12] was “inactive” each time. For the same compound, the Potency entry in test [18], in test [14], in test [15] and in test [16] was “inactive” each time. The Potency was 13.3 µM (active) in test [7], 23.7 µM (active) in test [8] and 21.1 µM (active) in test [11]. In test [9], the result was inactive.
In the case of `CC1CCc2cc(F)cc3c(=O)c(C(=O)O)cn1c23` (configuration not stated), the Potency entry in test [1], in [4], in [5], in test [7], in test [8] and in test [10] was “inactive” throughout. Further, the Potency entry in test [20], in test [11], in [12] and in test [16] was “inactive” throughout. Also, the result in test [6] and in [9] was inactive.
For the compound `NC(=S)N/N=C/c1cccnc1`, the Potency entry in test [2], in test [4], in test [5], in [7], in test [8] and in test [10] was “inactive” each time. Besides, the Potency result in test [11], in test [12], in test [13], in test [18] and in test [15] was “inactive” in each case. The compound was classed as inactive in test [6].
With `Cc1ccc(C)o1`, the Potency result in test [1], in test [5], in test [7], in [8], in test [10] and in test [20] was “inactive” throughout. Further, the Potency entry in test [19], in test [11], in test [12], in test [18], in [15] and in test [16] was “inactive” in each case. Moreover, the outcome in [6] and in [9] was inactive.
As to `CCCCOc1ccc(CC(=O)NO)cc1`, the Potency result in [1], in test [4], in test [5], in [20], in test [11] and in [15] was “inactive” throughout. For the same compound, the Potency result in test [16] is “inactive”. Further, in test [9], the call was inactive. Besides, the Potency in test [12] is 9.44 µM (active).
In the case of `CCCCCC/C=C/C=O`, the Potency entry in test [1], in test [5], in test [7], in test [8], in test [10] and in test [11] was “inactive” each time. The Potency entry in test [12] and in [18] was “inactive” throughout. Further, the compound was called inactive in test [6] and in test [9].
Regarding `CC[C@H](C)[C@@H](C(=O)O)n1sc2ccccc2c1=O`, the Potency result in test [1], in test [3], in test [7], in test [8], in test [11] and in test [15] was “inactive” each time. Also, the Potency entry in test [16] is “inactive”. Besides, the result in [6] and in test [9] was inactive. The Potency in [10] was 27.3 µM (active); in [12], 54.5 µM (active); in test [18] it was 30.6 µM (active).
